PP1 inh – counter-screen for PP5 inhibitors: inhibitors of human PP1-alpha; P62136; purified PP1alpha, OMFP fluorescence; inhibition, % at 6.7 µM; 320,000 tested, 0.9% active;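 active = inhibition above the mean inhibition of all tested compounds plus 3 SD, computed separately for each screening campaign, cut at about 15% in these data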
Calb FLC – affects C. albicans growth with fluconazole; growth inhibition, % (test concentration not listed); C. albicans CaCi-2 (fluconazole-resistant clinical isolate) + fluconazole, Alamar Blue growth, 48 h; 300,000 tested, 0.57% active;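 active = growth inhibition above about 58% in most replicates, limit read from the data, passing the limit was not always enough; inconclusive = exactly half the replicates above a set limit; inactive = most replicates below a set limit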;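 note: all wells also contain fluconazole at 8 µg/ml as a sub-toxic cotreatment; 0% = median of DMSO wells and 100% = median of geldanamycin control wells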
PP5 inh – blocks human protein phosphatase 5 activity. purified PP5c, OMFP substrate fluorescence. 320,000 tested, 0.18% active. inhibition, % at 6.7 µM. AID 1987;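 active = inhibition above the campaign's mean inhibition across all tested compounds plus 3 SD, cut at about 9.5% in these data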;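 note: 0% = DMSO only and 100% = 100 µM cantharidin control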
Mdm2-MdmX inh – disrupts the human Mdm2-MdmX interaction; O15151+Q00987; SaOS-2 split-luciferase Mdm2/MdmX complementation, luminescence; inhibition, % at 8 µM; 330,000 tested, 3% active; AID 485346;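 active = inhibition of at least 50% at 8 µM in the primary screen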
Beta cell apopt – blocks beta cell apoptosis. INS-1E cytokine-induced death, ATP luminescence, 48 h; percent of positive-control rescue, neutral wells zero. protection from apoptosis, % (concentration not given with the values). 300,000 tested, 0.8% active. AID 435005;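 active = Every replicate reaches about 75%, or at least half do and their mean reaches it too, limit read from the data; inconclusive = At least half of replicates reach the limit but their mean does not; inactive = Under half of replicates reach the limit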;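 note: 0% = cytokine-treated negative control wells and 100% = positive control rescue; higher means more ATP so stronger rescue from cytokine killing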
CSC inhib – cancer stem cell inhibition. 300,000 tested, 1.1% active. inhibition, % at 7.5 µM. cancer stem cell-like cells viability, luminescence; in the data active = inhibition above about 75%; inconclusive = no clear call, values can overlap the other calls; tested in HMLE shEcad cells
Mdm2-MdmX conf – human Mdm2/MdmX binding inhibition, confirmed. shares compounds with Mdm2-MdmX inh. luminescent assay. inhibition, % at 8 µM. 10,000 tested, 55% active. AID 489028; in the data active = inhibition above about 40%
FLuc counter – inhibits full-length luciferase, flagging false Mdm2/MdmX hits; SaOS-2 full-length luciferase counterscreen, luminescence; 6,200 tested, 77% active; shares compounds with Mdm2-MdmX inh; AID 504607; inhibition, % at 8 µM;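 active = mean inhibition at 8 µM reaching about 37%, which flags the compound as non-specific, limit read from the data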;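 note: p53-null SaOS-2 cells with luciferase driven by a doxycycline-inducible promoter; compound on cells about two nights before reading with doxycycline added after day one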
The depositor's hits bear a star; ? = inconclusive; · = no result shown. Shown are actives, neighbours in structure and some others; about 4.9% of the full set was active somewhere.

SMILES	PP1 inh	Calb FLC	PP5 inh	Mdm2-MdmX inh	Beta cell apopt	CSC inhib	Mdm2-MdmX conf	FLuc counter
Cc1ccc(-n2c(C)cc(/C=c3/sc4nc5ccccc5n4c3=O)c2C)cc1	-1	11	-1	82*	1	-8	61*	28
O=C(Nc1ccc(S(=O)(=O)N2CCOCC2)cc1)c1cc(-c2ccccc2O)n[nH]1	-3	0	-1	1	-4	2	·	·
Cn1c2ccccc2c2nnc(N/N=C/c3ccc(O)cc3)nc21	-2	0	5	-3	-5	-4	·	·
COc1ccc(C=NNc2ccc([N+](=O)[O-])cc2S(=O)(=O)Nc2ccccc2C(=O)O)cc1OC	·	·	·	-10	4	33	·	·
Cc1cccc(N2N=C(C(=O)N3Cc4ccccc4CC3C(N)=O)CCC2=O)c1 (stereo not drawn)	·	·	·	6	-4	22	·	·
CCNc1nc(NC(C)CC)nc(Oc2ccc(OCC)nn2)n1 (stereo not drawn)	-7	9	0	54*	3	7	4	·
Fc1ccccc1/C=N/Nc1nc(-c2ccccn2)nc2ccccc12	-6	-6	-2	82*	105*	37	78*	57*
Cc1c(CCC(=O)O)c(=O)oc2cc(OCc3ccccc3F)ccc12	2	20	3	8	-3	-4	·	·
Cc1c(Cc2ccc3c(c2)OCO3)sc(NC(=O)C(C)(C)C)c1C#N	-2	-1	4	58*	-2	48	36	·
COc1ccc(C)cc1NS(=O)(=O)c1ccc(NC(=O)CN(c2cc([N+](=O)[O-])ccc2C)S(C)(=O)=O)cc1	-1	10	9	70*	112*	93*	63*	51*
COc1ccc(OCC(=O)Nc2ccc3oc(=O)ccc3c2)cc1	1	29	0	-5	3	16	·	·
Cc1cccc(C(=O)Nc2ccc(N3CCN(S(C)(=O)=O)CC3)cc2)c1	-3	19	0	-3	-2	-6	·	·
CCOc1ccccc1NC(=O)c1nc(S(=O)(=O)Cc2cccc(C)c2)ncc1Cl	4	5	3	100*	96*	91*	76*	55*
O=C(Oc1c(CN2CCOCC2)cc(Cl)c2cccnc12)c1ccccc1Br	5	87*	0	52*	97*	19	32	·
O=C(Cc1ccc(Cl)cc1)NNC(=O)Nc1cccc2ccccc12	0	5	-2	24	-8	-15	·	·
CCOC(=O)[C@H]1[C@H]2COc3ccc(Cl)cc3[C@@H]2N2C(=O)CN(Cc3ccc(Cl)cc3)C(=O)[C@@]12C	-2	·	2	15	-4	-7	·	·
CS(=O)(=O)c1nc(S(=O)(=O)c2ccc(Cl)cc2)c(NCc2ccccn2)s1	-6	-2	0	13	-11	-14	·	·
COc1ccc(-c2ccc(-c3cc(=O)oc4cc(OC)c(OC)c(OC)c34)cc2)cc1OC	·	·	·	39	·	·	·	·
COc1ccc(N2CC(O)=C(c3nc(-c4ccc(Cl)cc4)cs3)C2=N)cc1	-3	3	-1	53*	12	-7	42*	63*
Cc1ccc2sc(N(CCCN(C)C)C(=O)c3ccc(S(=O)(=O)N4CCCCCC4)cc3)nc2c1C	3	-8	2	63*	·	77*	36	89*
Cc1cccc(C)c1Oc1nc(-c2ccccc2)ncc1S(=O)(=O)c1ccccc1	-1	-2	0	52*	7	33	3	·
Cc1cc2oc(=O)cc(C)c2cc1NC(=O)CCl	0	5	-1	58*	-4	27	36	·
CSc1nc2ccc(NC(=O)c3ccc(F)c(F)c3)cc2s1	-1	35	-1	-130	·	-5	·	·
CCOc1cc(/C=N/O)ccc1OCc1ccc([N+](=O)[O-])cc1	-3	-1	2	-23	2	·	·	·
Cc1cc(Nc2cccc(F)c2)nc(NCc2ccccc2)n1	9	45	4	66*	106*	39	25	·
Cc1cc(=O)[nH]c(N=N/C(=N/Nc2ccccc2C)c2ccccc2)n1	-1	-15	3	69*	93*	-11	82*	49*
O=C(NCCc1c[nH]c2ccccc12)C(=O)NCC(c1ccco1)N1CCN(c2ccccc2F)CC1 (stereo not drawn)	3	-12	6	15	5	·	·	·
CCC(C)Nc1nc(-c2ccccn2)nc2ccccc12 (stereo not drawn)	9	-5	2	82*	90*	29	58*	29
CC1C/C(=N\NC(=O)c2ccc(NS(=O)(=O)c3ccc(Br)cc3)cc2)CC(C)(C)C1 (stereo not drawn)	0	-1	-2	-4	-8	-6	·	·

Source: PubChem (several laboratories)
